In PubChem BioAssay (EPA / NIEHS):
Where “and” joins values, the source holds several entries; their conditions need not be identical. Equal entries are not always repeated. Inconclusive results are not listed. Calls of active or inactive are those of the source. How the source made its calls: active means hit-call score of the fitted dose curve at least 0.9, where 1 is the maximum; inconclusive means response in the unintended direction; inactive means score below 0.9.

assay: TOX21_p53_BLA_p3_viability: Viability Assessment in the Tox21 HCT-116 p53 Agonism Beta-lactamase Assay, Phase 3 (AID 2283593);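 further: cells exposed to compound for 16 h before reading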
Text: TOX21_p53_BLA_p3 is a cell-based, single-readout assay that uses HCT116, a human intestinal cell line, […] in a 1536-well plate.TOX21_p53_BLA_p3_viability is an assay readout measuring cellular ATP content and detected with CellTiter-Glo Luciferase-coupled ATP quantitation.TOX21_p53_BLA_p3_viability used a type of viability reporter where loss-of-signal activity can be used to understand changes in the cell viability. Furthermore, this assay endpoint can be referred to as a secondary readout, because this assay has produced multiple assay endpoints where this one serves a viability function. To generalize the intended target to other relatable targets, this assay endpoint is annotated to the cell cycle intended target family, where the subfamily is cytotoxicity.
Thawing Method: Place 14 mL of pre-warmed thaw medium into a 15 mL of conical tub. Remove the vial of cells to be thawed from liquid nitrogen and thaw rapidly by placing at 37C in a water bath with gentle agitation for 1-2 minutes. Decontaminate the vial by wiping with 70% ethanol before opening in a biological safety cabinet. Transfer the vial contents drop-wise into 14 mL of thaw medium in a sterile 15-mL conical tub. Centrifuge cells at 900 rpm for 4 minutes and resuspend in thaw medium. Transfer contents to the T75 tissue culture flask containing Thaw Medium and place flask in a humidified 37C/5% CO2 incubator. Switch to growth medium at first passage.Propagation Method: Aspirate medium, rinse once in DPBS, add 0.25% Trypsin/EDTA and swirl to coat the cell evenly. Add an equal volume of Growth Medium to inactivate Trypsin after 2-3 minutes incubation at 37C. Centrifuge cells at 900 rpm for 4 minutes and resuspend in growth medium. Cell should be passage or fed at least twice a week.Assay Protocol: Harvest cells from culture in growth medium and resuspend in assay medium. 2.2 Dispense 4000 cells/5 uL/well into 1536-well black/clear bottom plates using a Multidrop dispenser. After the cells were incubated at 37C for 5 hours, 23 nL of compounds dissolved in DMSO were transferred to the assay plate by a PinTool resulting in a 217-fold dilution. Incubate the plates for 16 hours at 37C, 5% CO2. Add 1 uL of 6X LiveBLAzer FRET B/G (CCF4-AM) Substrate Mixture to each well using a BioRAPTR dispenser and incubate the plates at room temperature for 2 hours. Measure fluorescence intensity at 460 and 530 nm emission and 405 nm excitation by an Envision detector. Data is expressed as the ratio of 460nm/530nm emissions. Add 4 uL of Cell-titer Glo to each well using BioRAPTR and incubate the plates at room temperature for […]. For cell viability readout that measures cytotoxicity, 4 ul/well of CellTiter-Glo reagent was added into the assay plates using a Flying Reagent Dispenser. After 30 min incubation at room temperature, the luminescence intensity in the plates was measured using a ViewLux plate reader.

Row | SMILES | outcome | AC50
1 | CCN(CC)c1ccc2c(C)cc(=O)oc2c1 | inactive | –
2 | Cc1ccc(S(=O)(=O)NCl)cc1 | inactive | –
3 | CNC(=S)NC | inactive | –
4 | OC[C@@H](O)[C@@H](O)[C@H](O)[C@@H](O)CO | inactive | –
5 | Oc1ccc(Nc2ccccc2)cc1 | inactive | –
6 | CCCCCCOC(=O)c1ccccc1O | inactive | –
7 | CCCCCCCCCCCCCCCC[N+](C)(C)Cc1ccccc1 | – | 33.5 µM (active) and 9 µM (active)
8 | O=S(=O)(O)c1ccc2ccccc2c1 | inactive | –
9 | C#C[C@]1(O)CC[C@H]2[C@@H]3CCc4cc(OC)ccc4[C@H]3CC[C@@]21C | inactive | –
10 | Nc1cc(Cl)c(N)c(Cl)c1 | inactive | –
11 | C1COCCN1 | inactive | –
12 | O=C(C=Cc1ccccc1)OCC=Cc1ccccc1 | inactive | –
13 | c1ccc(B(c2ccccc2)c2ccccc2)cc1 | inactive | –
14 | CCCCCCOC(=O)c1ccccc1 | inactive | –
15 | CCCCNc1ccccc1 | inactive | –
16 | COC(=O)C1CCC(C(=O)OC)CC1 (stereo not drawn) | inactive | –
17 | CC(Cc1ccc(O)c(O)c1)C(C)Cc1ccc(O)c(O)c1 (stereo not drawn) | – | 86.7 µM (active)
18 | CC(CCl)OP(=O)(OC(C)CCl)OC(C)CCl (stereo not drawn) | inactive | –
19 | Nc1ccc([N+](=O)[O-])cc1O | inactive | –
20 | CC/C=C\CCOC(C)=O | inactive | –
21 | C(=C(c1ccccc1)c1ccccc1)c1ccccc1 | inactive | –
22 | Nc1ccc(S(=O)(=O)Nc2nccs2)cc1 | inactive | –
23 | CCc1ccc(C(c2ccc(CC)cc2)C(Cl)Cl)cc1 | inactive | –
